Out of some 2,400 compounds screened, fewer than 10 were called active. The rule behind the calls is not given here. The list is a sample of the results.
The compounds below were run against Rac GTPase-activating protein 1 (Homo sapiens) (UniProt Q9H0H5) (assay: MgcRacGAP inhibitors via phosphate release, confirmation, orthogonal assay, biochemical, inorganic phosphate detection, Rac1 (AID 652142)). Conditions: MgcRacGAP/Rac1F28L GTP hydrolysis, Biomol green phosphate; stronger effect = higher value; concentration not given here.
Chain of Rac GTPase-activating protein 1 (Homo sapiens) (Q9H0H5 whole entry, looked up): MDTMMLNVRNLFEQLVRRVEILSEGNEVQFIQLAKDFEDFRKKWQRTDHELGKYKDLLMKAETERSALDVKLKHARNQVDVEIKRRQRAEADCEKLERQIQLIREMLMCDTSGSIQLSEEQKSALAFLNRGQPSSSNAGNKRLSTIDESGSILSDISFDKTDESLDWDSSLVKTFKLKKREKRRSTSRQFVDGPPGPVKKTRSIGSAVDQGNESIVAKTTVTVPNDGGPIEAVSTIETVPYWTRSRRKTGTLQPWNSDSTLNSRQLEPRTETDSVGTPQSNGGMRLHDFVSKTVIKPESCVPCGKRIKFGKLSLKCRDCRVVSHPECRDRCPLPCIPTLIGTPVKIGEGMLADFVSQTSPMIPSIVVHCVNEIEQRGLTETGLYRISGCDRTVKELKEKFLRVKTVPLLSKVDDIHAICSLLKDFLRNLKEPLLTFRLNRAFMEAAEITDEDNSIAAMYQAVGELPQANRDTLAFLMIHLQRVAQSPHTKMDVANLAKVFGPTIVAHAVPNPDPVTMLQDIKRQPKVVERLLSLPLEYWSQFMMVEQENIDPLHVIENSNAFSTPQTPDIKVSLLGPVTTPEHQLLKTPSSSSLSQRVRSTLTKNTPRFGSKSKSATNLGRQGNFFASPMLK

inhibition, inactive:
C/C(=N\Nc1ccc(S(=O)(=O)N2CCCCC2)cn1)c1ccc(O)cc1 27.3%
COc1ccccc1N=NNc1ccccc1OC 28.7%
CC(C)(C)N1C(=O)c2ccc(C(=O)Nc3ccc(O)cc3)cc2C1=O 24.3%
Cn1c(-c2ccc3c(c2)OCO3)cnc1NCc1ccccc1Cl 27.7%
COc1cccc(Nc2nc(-c3ccc(O)cc3)cs2)c1 31.8%
C=CCn1c(=O)/c(=C/c2ccc(O)cc2)s/c1=C(/C#N)c1nnc2n1CCCCC2 18.2%
COc1ccc(CNc2ncc(-c3ccc(F)cc3)n2C)c2ccccc12 17.2%
CCOC(=O)/C(C#N)=C\c1c(OCC)n(CC)c2ccccc12 19.7%
Cc1cccc(C)c1OCCCCN1CCNCC1 32%
CC1(C)OC(=O)C(=NNc2ccc(O)cc2)C(=O)O1 20.7%
CCN(CC)S(=O)(=O)c1cccc(NC(=O)CNC2CCCCCC2)c1 31%
C#CCOCCOCCOCCNc1nc(N2CCN(C(=O)[C@H](CCCCN)n3cc([C@@H](N)CC(C)C)nn3)CC2)nc(N2CCN(C(=O)[C@H](CCCCN)n3cc([C@@H](N)CC(C)C)nn3)CC2)n1 39.7%
COc1cc(/C=C2\SC(=Nc3c(C)n(C)n(-c4ccccc4)c3=O)NC2=O)ccc1O 22.8%
Nc1ccc2nc(-c3ccccc3)[nH]c2c1 26.8%
Oc1ccc(Cl)cc1C=Nc1ccc2c3c(cccc13)CC2 29.6%
Nc1ccc(-c2nc3ccc(N)cc3s2)cc1 22.9%
COc1cc2[nH]c(=S)nc(NCCc3ccc(S(N)(=O)=O)cc3)c2cc1OC 17.7%
Cc1c(O)ccc(/C(Cc2ccc3ccccc3n2)=N\O)c1O 25.3%
Oc1ccc(/C=N/Nc2cc(N3CCOCC3)nc(N3CCOCC3)n2)cc1O 7.37%
Cc1ccccc1-c1ccc(Nc2ccc(N3CCOCC3)cc2)nn1 33.6%
CC1=NN(c2ccccc2)C(=O)/C1=C/C=C/C=C/N(C)C 21.7%
Cc1ccc(C2C=NN(c3ccccc3)C2=O)cc1 (stereo not drawn) -3.99%
S=c1[nH]c2ccccc2n2c(=S)[nH]nc12 23.8%
O=C1CCCC/C1=C\Nc1ccc(O)cc1 30.3%
O=C(Nc1ccccc1C(=O)N/N=C/c1ccc(O)cc1)c1ccccc1 25.8%
Cc1ccc(Nc2n[nH]c(=S)s2)cc1 23.2%
C#CCOCCOCCOCCNc1nc(N2CCN(C(=O)[C@H](CCCCN)n3cc([C@@H](N)C(C)CC)nn3)CC2)nc(N2CCN(C(=O)[C@H](Cc3cc4ccccc4[nH]3)n3cc([C@@H](N)C(C)CC)nn3)CC2)n1 (stereo partly drawn) 54.2%
Fc1ccc(CNc2ccc(N3CCN(Cc4ccccc4)CC3)cc2)cc1 7.97%
Cc1cc(SCC(=O)c2ccc(O)c(O)c2)nc2ccccc12 5.6%
COc1ccc(NC(=O)n2ncc3cc(Cl)ccc32)cc1OC 23.6%
COc1ccc(C(CNC(=O)c2cc3ccccc3cc2O)N2CCOCC2)cc1 (stereo not drawn) 18%
CC1CCCCN1Cc1c(O)ccc2c(=O)c(-c3nc4ccccc4s3)c(N)oc12 (stereo not drawn) 30.4%
CCN(CC)CCCC(C)NC(=O)c1c(NC(=O)c2ccccc2)sc2c1CCCC2 (stereo not drawn) 24.9%
CN(C)CCCN1c2ccc(O)cc2Sc2ccc(Cl)cc21 30.1%
COc1cc(/C=N/NC(=O)c2cccc(NC(=O)c3ccccc3C)c2)ccc1O 19.3%
C/C(=N\NC(=O)c1ccc(O)cc1)c1ccc2c(c1)Nc1ccccc1S2 28.2%
CCOc1cc(CNc2ccc(N3CCCCC3)cc2)cc(Br)c1OCC(=O)NC(C)(C)C 35.1%
Cc1cc(NS(=O)(=O)c2ccc(Nc3nc(-c4ccc(O)cc4)cs3)cc2)no1 23.8%
COC(=O)c1ccc(NC(=S)Nc2ccc(O)cc2)cc1 34.6%
C[C@H]1CCC/C=C/[C@@H]2C[C@H](O)C[C@H]2[C@H](O)[C@H](S(=O)c2ccc(O)cc2)CC(=O)O1 (stereo partly drawn) 47.3%
Cc1[nH]nc(-c2ccc(O)c(C)c2O)c1-c1cnn(-c2ccccc2)c1 36.4%
Cn1c(=O)c2c([nH]c(=S)n2CCCc2ccccc2)n(C)c1=O 26.4%
Oc1ccc(N=Nc2ccccc2)cc1 8.73%
O=C1C=C(Nc2ccc(O)cc2)C(=O)c2ccccc21 25.1%
COc1cc(/C=N/Nc2nn3cnnc3c3ccccc23)ccc1O 26.4%
C/C(CC(=O)Nc1ccc(N(C)C)cc1)=N\NC(=O)c1ccc([N+](=O)[O-])cc1Cl 26.5%
COc1cc(/C=N/n2c(C3CCCCC3)n[nH]c2=S)ccc1O 27.2%
Cc1ccc(NC(=O)CN2CCN(C)CC2)cc1Br 26.9%
CCCCn1c(SCC(=O)c2ccc(O)c(O)c2)nc2ccsc2c1=O 27.5%
CCOC(=O)c1[nH]c2ccc(F)cc2c1NC(=O)c1ccccc1C(=O)O 22.6%
Cc1ccc(/C=N/Nc2ccc(Cl)c(C(=O)O)c2)s1 6.67%
O=C(c1cccnc1)N1CCN(Cc2cccc(Br)c2)CC1 26.8%
COc1ccc(N=C2NC(=O)/C(=C/c3ccc(O)c(OC)c3)S2)cc1 19.7%
Oc1ccc(-c2csc(-c3cccnc3)n2)c(O)c1 14.8%
Cc1nc(N)sc1-c1ccccc1 20.1%
COc1ccc(NC(=O)c2cc3ccc(O)cc3o/c2=N\O)cc1 17.5%
COc1cc(/C=N/NC(=S)Nc2cccc(S(=O)(=O)N(C)C)c2)ccc1O 20.1%
O=C(Nc1n[nH]c(=S)s1)c1ccco1 29.1%
CCc1nc(Nc2ccc(O)cc2)c2oc3ccccc3c2n1 27.8%
CCCCCC(=O)Nc1cc(S(=O)(=O)O)cc2cc(S(=O)(=O)O)cc(O)c12 64.8%
CCOc1ccc(/C=N/NC(=O)NC23CC4CC(CC(C4)C2)C3)cc1O 17.5%
CCn1c(C)nc2cc(C(=O)N/N=C/c3ccc(O)cc3)ccc21 22.6%
COc1ccc(Oc2c(-c3ccc(O)cc3O)n[nH]c2C)cc1 9.67%
C=C(CN(C)C)C(=O)c1cc(OC)c(OC)cc1OC 6.42%
CCn1c(=O)c(C(=O)CN(C)Cc2cccc(OC)c2OC)c(N)n(Cc2ccccc2)c1=O 35.9%
CCOc1ccc2c(ccc(/C=C/c3cc(C)c4cccnc4c3O)[n+]2C)c1 66.1%
CN(C)c1ccc(NC(=O)c2sc(SCC(=O)Nc3nccs3)nc2N)cc1 29.2%
Cc1ccc(NCCN(C)C)c2c(=O)c3cc(O)ccc3sc12 31.1%
C(=N\Nc1nc2ccccc2[nH]1)/c1c[nH]c2ccccc12 4.59%
COc1cc2c(cc1NC(=S)Nc1cccc3ccccc13)oc1ccccc12 21.3%
NS(=O)(=O)c1ccc(Nc2nc(-c3ccc(O)cc3O)cs2)cc1 24.5%
Cc1cc(=O)[nH]c2c(N=Nc3ccc(O)cc3)c(N)nn12 34.3%
CSCCOC(=O)C1=C(C)Nc2ccc(C)cc2S1 29.3%
OCC1CCCN(C(=S)Nc2ccc(Nc3ccccc3)cc2)C1 (stereo not drawn) 34.4%
COc1cc2c(cc1NC(=S)Nc1cccc(C(F)(F)F)c1)oc1ccccc12 8.84%
COc1cc(/C=N/n2c(-c3cc(C)[nH]n3)n[nH]c2=S)cc(OC)c1OC 1.28%
CCN(CC)c1ccc(C(=C2C=CC(=[N+](CC)CC)C=C2)c2ccc(N(CC)CC)cc2)cc1 90%
COc1cc(C=NNC(=O)c2ccccc2-n2cccc2)ccc1O 22%
COc1cc2c(cc1OC)C1(CCCC1)C(N)=C2C#N 18.7%
CC1CC(=O)N(c2ccc(NCCc3ccc(O)cc3)c([N+](=O)[O-])c2)C1=O (stereo not drawn) 29.1%
CCN1C(=O)/C(=C2/C=Cc3cc(C)ccc3N2CC)N(C)C1=S 23%
O=C(O)c1c2c(nc3ccccc13)/C(=C/c1ccc(O)cc1)CCC2 19.3%
CN(C)c1ccc(NC2=C(Cl)C(=O)c3ccccc3C2=O)cc1 22%
Cc1ccc(/C(N)=N/OC(=O)N2c3ccccc3Sc3ccccc32)cc1 23.7%
Oc1ccc(Nc2ncnc3ccccc23)cc1 20.3%
CN1/C(=C\C=N\NC(=O)c2ccc(O)cc2)C(C)(C)c2ccccc21 22.5%
O=C(Cn1c(C(=O)NCC2CCCO2)cc2sccc21)c1ccccc1 (stereo not drawn) 18.4%
Cc1ccc(NC(=O)CCNCc2ccco2)cc1S(=O)(=O)N(C)C 33.8%
CC(NCc1ccc(S(N)(=O)=O)cc1)C(=O)N1c2ccccc2CC1C (stereo not drawn) 13.9%
O=C(C1=C(O)C(=O)N(c2nc3ccc(Cl)cc3s2)C1c1ccco1)c1ccco1 (stereo not drawn) 28.7%
C/C(=N\NC(=O)c1ccccc1F)c1ccc2c(c1)Nc1ccccc1S2 20.8%
COc1cc(/C=C2\C(=O)N(C)C(=S)N2C)ccc1O 9.53%
COc1ccc(NC(=O)c2ccc(NC(=O)CN3CCN(c4ccc(O)cc4)CC3)cc2)cc1 18.8%
